# Laboratory results: PubChem BioAssay
# Calls of active or inactive are those of the source. Unless noted, the rule behind the calls is not given here.
# Key:
# [1] = test system: Wnt5a (protein binding on small-molecule microarray); test: small molecules binding Wnt5a protein – biophysical, small-molecule microarray, 635/667 nm fluorescence, primary screen (AID 1142); details: 635 nm fluorescence, higher = more signal;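 note: fluorescence read at 667 nm with signal to noise per printed feature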
# [2] = ATP-based viability of Huh7 replicon cells – cell-based, CellTiter-Glo luminescence, basal, 48 h, cytotoxicity control for HCV replication inhibitor project, primary screen (AID 1143); details: higher = more signal, called active from +8 up or from −8 down;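 note: Huh7 hepatoma cells carrying a hepatitis C replication reporter with no stimulus; test concentration not given here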
# [3] = Pseudomonas biofilm growth suppression – PAO1 strain, BacTiter-Glo luminescence, LB-PBS, primary screen (AID 1144); details: P. aeruginosa PAO1 biofilm, 12 h, higher = more signal
# [4] = basal CRE-LacZ reporter activity in PC12 – cell-based, unstimulated, primary screen (AID 1145); details: no forskolin, luminescence, 4.5 h, higher = more signal, called active from +8 up or from −8 down
# [5] = forskolin-driven CRE-LacZ activity in PC12 – cell-based, CRE-LacZ reporter, forskolin-stimulated, primary screen (AID 1146); details: luminescence, 4.5 h, higher = more signal, called active from +8 up or from −8 down;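 note: PC12 cells with 6xCRE LacZ reporter stimulated by forskolin 10 µM; beta-galactosidase reporter signal reflecting CREB driven transcription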
# [6] = biological target: Streptavidin (Streptomyces avidinii) (UniProt P22629); test: compounds binding control protein streptavidin – biophysical, small-molecule microarray, 635/667 nm fluorescence, artefact control for SMM compound annotation, primary screen (AID 1147); details: higher = more signal;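 note: signal reflects streptavidin binding to arrayed compounds as a control protein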
# Chain of Streptavidin (Streptomyces avidinii) (P22629 whole entry, looked up): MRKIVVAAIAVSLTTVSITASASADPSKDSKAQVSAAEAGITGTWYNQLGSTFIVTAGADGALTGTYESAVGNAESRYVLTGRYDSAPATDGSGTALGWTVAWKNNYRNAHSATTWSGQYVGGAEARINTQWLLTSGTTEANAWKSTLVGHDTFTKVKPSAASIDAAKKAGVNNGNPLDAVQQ
# [7] = probe aInhba binding on compound microarray – biochemical, small-molecule microarray, 635/667 nm fluorescence, primary screen (AID 1148); details: higher = more signal;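 note: score merges 667nm spot fluorescence with signal-to-noise for antibody binding to printed compounds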
# Torsin-1A (Homo sapiens) [8] = biological target: Torsin-1A (Homo sapiens) (UniProt O14656); test: TOR1A wild-type binding on microarray – cell lysate, small-molecule microarray, lysate, 635/667 nm, primary screen (AID 1149); details: COS7 hTOR1A-WT lysate, 635 nm fluorescence, higher = more signal
# Chain of Torsin-1A (Homo sapiens) (O14656 whole entry, looked up): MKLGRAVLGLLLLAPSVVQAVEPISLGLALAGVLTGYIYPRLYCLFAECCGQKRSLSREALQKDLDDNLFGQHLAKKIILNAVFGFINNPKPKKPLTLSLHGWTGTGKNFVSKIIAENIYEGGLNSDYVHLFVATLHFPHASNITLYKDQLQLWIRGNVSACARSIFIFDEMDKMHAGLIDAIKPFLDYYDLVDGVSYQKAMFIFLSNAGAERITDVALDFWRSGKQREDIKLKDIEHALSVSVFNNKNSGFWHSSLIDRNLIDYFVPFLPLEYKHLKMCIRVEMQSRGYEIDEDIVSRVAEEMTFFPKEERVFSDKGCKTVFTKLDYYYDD
# Torsin-1A (Homo sapiens) [9] = biological target: Torsin-1A (Homo sapiens) (UniProt O14656); test: torsin A mutant lysate binding on microarrays – cell lysate, small-molecule microarray, COS7 lysate, 635/667 nm fluorescence, primary screen (AID 1150); details: COS7 hTOR1A mutant lysate, 635 nm fluorescence, higher = more signal;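 note: score pools 667 nm emission and signal to noise measuring lysate protein binding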
# [10] = test system: Sonic hedgehog protein (Shh); test: Sonic hedgehog microarray binding compounds – biochemical, small-molecule microarray, 635/667 nm fluorescence, primary screen (AID 1151); details: 635 nm fluorescence, higher = more signal;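 note: Shh protein binding to compounds spotted on small-molecule microarray slides; score combines spot fluorescence intensity with signal-to-noise across triplicate slides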
SMILES,composite z-score [1],z-score [2],z-score [3],z-score [4],z-score [5],composite z-score [6],composite z-score [7],composite z-score (Torsin-1A (Homo sapiens) [8]),composite z-score (Torsin-1A (Homo sapiens) [9]),composite z-score [10]
O=C1O[C@@H](c2ccccc2)[C@@H](c2ccccc2)N2[C@@H](c3ccc(O)cc3)[C@]3(C(=O)Nc4ccc(C#CCCO)cc43)[C@@H](C(=O)N3CCN(c4ncccn4)CC3)[C@H]12,0.409,-1.28 (inactive),-0.622 (inactive),-0.554 (inactive),-0.572 (inactive),-0.704,0.0214,0.591,0.967,2.21
COCCOC(=O)N1C(=O)[C@@]2(c3cc(C#CC4(O)CCCCCC4)ccc31)[C@H](C(=O)N1CCc3cc(OC)c(OC)cc3C1)[C@H]1C(=O)O[C@H](c3ccccc3)[C@H](c3ccccc3)N1[C@@H]2c1ccc(OCCO)cc1,0.536,-1.38 (inactive),-0.555 (inactive),-0.465 (inactive),0.581 (inactive),1.04,-0.0736,0.71,0.362,1.58
Cc1cc(C)c(C(O)C2C=CC3C(=O)N(c4ccccc4)C(=O)C3N2Nc2ccccc2F)c(C)c1 (stereo not given),-0.122,0.224 (inactive),-0.386 (inactive),0.44 (inactive),-0.425 (inactive),0.563,0.122,-0.489,-0.395,0.0807
NC(=O)NCC#Cc1ccc2c(c1)[C@]1(C(=O)N2)[C@H](C(=O)N2CCN(c3ncccn3)CC2)[C@H]2C(=O)O[C@H](c3ccccc3)[C@H](c3ccccc3)N2[C@@H]1c1ccc(O)cc1,0.364,-0.0243 (inactive),0.407 (inactive),-0.467 (inactive),-0.43 (inactive),0.328,-0.352,0.0312,0.377,0.905
COC(=O)[C@@]1(Cc2ccc(F)cc2)[C@H]2c3cc(C(=O)N4CCCC4)n(CCc4c[nH]c5ccccc45)c3C[C@H]2CN1C(=O)c1ccccc1,0.407,-3.01 (inactive),1.82 (inactive),0.587 (inactive),0.668 (inactive),1.91,0.668,-0.0812,0.321,-0.393
CC(C)[Si](C#C[Si](C(C)C)(C(C)C)C(C)C)(O[C@H](c1ccccc1)c1cn(Cc2ccccc2)nn1)C(C)C,-0.0366,-0.071 (inactive),-1.32 (inactive),-0.752 (inactive),-0.166 (inactive),0.652,-0.016,0.412,0.107,0.558
O=C1OCCC/C=C\[C@H]2OC34C=CCN(c5ccc6ccccc6c5)C(=O)[C@H]3N(CCO)C(=O)[C@@H]4C12 (stereo not given in full),-0.325,0.43 (inactive),0.515 (inactive),0.601 (inactive),-0.183 (inactive),-1.2,-0.299,-0.427,-0.839,-0.59
CCOC(=O)C[C@H]1[C@H](OC(=O)c2ccc(C(=O)c3ccccc3)cc2)[C@@H](NC(=O)c2ccc(-c3ccccc3)cc2)c2cc(OCCCO)ccc2N1C(=O)Cc1ccc(OC)cc1,0.0266,0.128 (inactive),-0.271 (inactive),-0.0989 (inactive),-0.539 (inactive),0.324,0.0569,-0.0633,0.022,-0.235
C=CC[C@]1(C(=O)N2CCOCC2)COC(c2ccc(OCCCO)cc2)=N1,0.0993,-2.76 (inactive),-0.974 (inactive),2.01 (inactive),-0.778 (inactive),1.76,0.166,1.74,2.16,0.935
CC(=O)NCCCC[C@@H]1NC(=O)[C@@H]2C[C@H](C(=O)NCCCCCN)[C@H](c3ccc(O)cc3)N2C1=O,0.66,-0.224 (inactive),0.268 (inactive),0.285 (inactive),-0.389 (inactive),0.977,0.221,1.14,1.54,1.52
CC(C)(C)OC(=O)CC[C@@]1(C(=O)NCC(O)CO)N=C(c2ccc(OCCCO)cc2)O[C@@H]1c1ccccc1CN=[N+]=[N-] (stereo not given in full),0.167,0.0366 (inactive),-0.719 (inactive),1.98 (inactive),-0.424 (inactive),1.14,-0.0021,1.48,0.654,-0.157
C=CC[C@@]1(C(=O)NCCCOC)N=C(c2ccc(OCCCO)cc2)O[C@@H]1c1ccccc1N=[N+]=[N-],0.452,-2.67 (inactive),-1.75 (inactive),-0.711 (inactive),-0.66 (inactive),0.77,0.0713,-0.668,-0.112,-0.388
Cc1ccccc1C(O)C1C=CC2C(=O)NC(=O)C2N1Nc1ccccn1 (stereo not given),-0.155,1.14 (inactive),-0.767 (inactive),-0.708 (inactive),-0.474 (inactive),-0.15,-0.102,0.248,0.0151,-0.224
C=CCC(OC(C)=O)[C@@H]1[C@@H](N(Cc2cccc3ccccc23)C(=O)Cc2ccc(F)cc2)c2cc(OCCCO)ccc2N1C(=O)c1ccc2ccccc2c1 (stereo not given in full),0.107,-0.156 (inactive),-1.04 (inactive),-0.724 (inactive),1.06 (inactive),0.0722,-0.0774,-0.035,-0.183,0.508
COC(=O)C1(CC(C)C)C=C2C(=C(c3ccccc3)C(=O)C2C)CN1 (stereo not given),0.894,-0.207 (inactive),0.279 (inactive),0.966 (inactive),1.64 (inactive),0.246,0.613,-0.0212,1.3,1.75
O=C1[C@H]2C=C(I)[C@H](C[C@@H]2OCCOCCO)[C@@]12CO2,0.0712,1.05 (inactive),-0.0471 (inactive),1.67 (inactive),0.839 (inactive),1.08,-0.106,0.48,-0.0946,0.719
CC1CC/C=C\[C@H]2OC34C=CCN(c5ccc(Cl)cc5)C(=O)[C@H]3N(C(C)CO)C(=O)[C@]4(C)C2C(=O)O1 (stereo not given in full),-0.304,0.0276 (inactive),0.2 (inactive),-0.0859 (inactive),0.325 (inactive),-0.367,-0.401,-0.979,-1.5,-0.374
COc1ccc([Si](C)(C)[C@@H]2[C@@H](CC(=O)N3Cc4ccccc4C[C@H]3CO)O[C@]3(C(=O)N(Cc4ccc(N5C(=O)c6cccc7cccc5c67)cc4)c4ccccc43)[C@H]2C)cc1,0.453,-2.28 (inactive),-0.334 (inactive),2.34 (inactive),0.972 (inactive),0.29,0.0319,0.645,0.592,1.69
CC[C@@H]1C=C(C(=O)O)[C@H](c2ccccc2)N1S(=O)(=O)c1ccc(C)cc1,0.0651,-0.272 (inactive),0.853 (inactive),-0.676 (inactive),-0.0818 (inactive),0.0128,-0.197,0.474,0.518,-0.313
CC(C)N1C(=O)C[C@@](C(=O)NC2CC2)(c2ccc([N+](=O)[O-])cc2)[C@H]1c1ccc(CO)cc1,-0.0471,-4.5 (inactive),-0.0956 (inactive),1.82 (inactive),-0.673 (inactive),-0.677,-0.252,-1.39,1.4,-0.161
NC(=O)[C@@]1(Cc2ccccc2)COC(c2ccc(OCCCO)cc2)=N1,0.0546,0.257 (inactive),0.126 (inactive),2.24 (inactive),-1.34 (inactive),-0.504,0.105,-0.475,0.709,-0.429
COc1cc(C(O)C2C=CC3C(=O)N(C)C(=O)C3N2Nc2ccccc2)cc(OC)c1OC (stereo not given),0.238,0.338 (inactive),-0.426 (inactive),0.246 (inactive),-0.944 (inactive),1.06,0.813,0.892,1.17,-0.153
NC(=O)NCC#Cc1ccc2c(c1)[C@]1(C(=O)N2)[C@H](c2ccccc2OCCO)N2[C@H](c3ccccc3)[C@H](c3ccccc3)OC(=O)[C@H]2[C@@H]1C(=O)O,-0.163,-1.22 (inactive),-1.19 (inactive),0.595 (inactive),1.36 (inactive),0.333,0.121,-0.689,0.28,0.028
CCCCN1CC=CC23O[C@@H]4/C=C\CCCOC(=O)C4[C@H]2C(=O)N(CCO)[C@@H]3C1=O (stereo not given in full),-0.703,-0.211 (inactive),-1.29 (inactive),-0.48 (inactive),-0.681 (inactive),-1.6,-0.128,-2.13,-1.59,-0.214
O[C@@H](Cc1ccccc1)[C@@H](/C=C/C1CC1)N(CC#Cc1ccccc1)Cc1ccccc1Br,-1.03,-1.72 (inactive),0.357 (inactive),2.41 (inactive),0.21 (inactive),-0.5,-0.183,-0.802,-0.744,-1.5
COCCOC(=O)N1C(=O)[C@@]2(c3cc(C#CC4=CCCCC4)ccc31)[C@H](c1ccccc1OCCO)N1[C@H](c3ccccc3)[C@H](c3ccccc3)OC(=O)[C@H]1[C@@H]2C(=O)NC[C@H](O)c1ccccc1,0.6,-4.97 (inactive),0.819 (inactive),-0.329 (inactive),0.083 (inactive),0.423,-0.0428,0.281,0.501,2.13
CCOC(=O)C[C@H]1[C@H](OC(=O)Cc2ccc3c(c2)OCO3)[C@@H](NC(=O)c2ccc3ccccc3n2)c2cc(OCCCO)ccc2N1C(=O)c1ccccc1,0.151,-0.301 (inactive),-0.283 (inactive),7.23 (inactive),0.613 (inactive),0.386,0.0074,0.526,0.302,0.826
CCCC[C@@H](O)C1=C(COc2ccccc2)C[C@H]2C(=O)N(Cc3ccccc3)C(=O)[C@H]2[C@H]1CO,-0.143,-2.03 (inactive),0.436 (inactive),7.39 (inactive),-0.695 (inactive),-0.0098,-0.239,-0.152,0.107,0.491
CC(CO)N1C(=O)[C@@H]2[C@H]3C(=O)OCC=C[C@H]3OC23C=CCN(Cn2nnc4ccccc42)C(=O)[C@@H]13 (stereo not given in full),-0.33,-0.407 (inactive),1.48 (inactive),0.0524 (inactive),-0.391 (inactive),-0.78,-0.213,-0.49,-1.26,0.464
